The full data set covers some 7,900 targets. This sample favours those with a hit. About 0.6% of all pairs of compound and target were hits.
Tests used:
Experiment in all cases: log2 fold change, soluble protein after heating vs DMSO (PISA); higher = thermal stabilisation; K562 cells, 10 uM, 30 min; active = over 0.2 and 3.5 SD of the protein, either way, in both replicates (recomputed)
[1] = compound: CC[C@@H]1C(=O)N(C)c2cnc(Nc3ccc(C(=O)NC4CCN(C)CC4)cc3OC)nc2N1C1CCCC1
Method in brief: (§1)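 K562 cells at 2×10^6 cells/mL were treated with 10 μM compound for 30 min. Aliquots were heated for 3 min across 48°C-58°C, pooled, and extracted in PBS with 0.5% NP-40 at 4°C; soluble protein was the supernatant after 21,000xg for 90 min. Soluble protein was quantified by TMTpro 16plex LC-MS/MS with channel sums equalised, and reported as log2 fold change in thermal stability against DMSO controls, with values from duplicates.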

volasertib = compound: CC[C@@H]1C(=O)N(C)c2cnc(Nc3ccc(C(=O)N[C@H]4CC[C@H](N5CCN(CC6CC6)CC5)CC4)cc3OC)nc2N1C(C)C [volasertib]
Method in brief: as §1

[2] = compound: CC[C@H](C)N1C=C(C2=C(C=C(C=C21)C3=CN=C(C=C3)N4CCNCC4)C(=O)NCC5=C(C=C(NC5=O)C)C)C
Method in brief: as §1

epoxomicin = compound: CC[C@H](C)[C@@H](C(=O)N[C@@H]([C@@H](C)O)C(=O)N[C@@H](CC(C)C)C(=O)[C@]1(CO1)C)NC(=O)[C@H]([C@@H](C)CC)N(C)C(=O)C [epoxomicin]
Method in brief: as §1

[3] = compound: CCn1c(C(=O)N(C2CC2)C2CC2)cc2c3c(ncn3C)c(Nc3cc(C)n(C)n3)nc21
Method in brief: as §1

[4] = compound: CCn1cc(-c2ccnc3[nH]c(-c4cccc(CN(C)C)c4)cc23)c(-c2ccc(NC(=O)N(C)C)cc2)n1
Method in brief: as §1

[5] = compound: CN(C)CC(=O)Nc1ccc2[nH]c(=O)c3ccccc3c2c1
Method in brief: as §1

rosiglitazone = compound: CN(CCOC1=CC=C(C=C1)C[C@H]2C(=O)NC(=O)S2)C3=CC=CC=N3 (racemic) [rosiglitazone]
Method in brief: as §1

[6] = compound: CN1C2=C(C3=C1C(=O)N(N=C3)CC4=CC(=CC=C4)N)SC(=C2)S(=O)C
Method in brief: as §1

[7] = compound: CN1CCC(CNc2ccc3ncc(-c4cccc(OC(F)(F)F)c4)n3n2)CC1
Method in brief: as §1

saracatinib = compound: CN1CCN(CCOc2cc(OC3CCOCC3)c3c(Nc4c(Cl)ccc5c4OCO5)ncnc3c2)CC1 [saracatinib]
Method in brief: as §1

sotrastaurin = compound: CN1CCN(c2nc(C3=C(c4c[nH]c5ccccc45)C(=O)NC3=O)c3ccccc3n2)CC1 [sotrastaurin]
Method in brief: as §1

alvocidib = compound: CN1CC[C@H](c2c(O)cc(O)c3c(=O)cc(-c4ccccc4Cl)oc23)[C@H](O)C1 [alvocidib]
Method in brief: as §1

Tubastatin A = compound: CN1CCc2c(c3ccccc3n2Cc2ccc(C(=O)NO)cc2)C1 [Tubastatin A]
Method in brief: as §1

[8] = compound: CNC(=O)C1=CC=CC=C1NC2=NC(=NC=C2Cl)NC3=C(C=C(C=C3)N4CCOCC4)OC
Method in brief: as §1

defactinib = compound: CNC(=O)c1ccc(Nc2ncc(C(F)(F)F)c(NCc3nccnc3N(C)S(C)(=O)=O)n2)cc1 [defactinib]
Method in brief: as §1

rucaparib = compound: CNCc1ccc(-c2[nH]c3cc(F)cc4c3c2CCNC4=O)cc1 [rucaparib]
Method in brief: as §1

[9] = compound: CNc1nc(-c2ccc3c(N)n[nH]c3c2)cc(N2C[C@@H](C(=O)NC3CCCCC3)CC[C@H]2C)n1
Method in brief: as §1

encorafenib = compound: COC(=O)N[C@@H](C)CNc1nccc(-c2cn(C(C)C)nc2-c2cc(Cl)cc(NS(C)(=O)=O)c2F)n1 [encorafenib]
Method in brief: as §1

[10] = compound: COC(=O)[C@H](CCSC)NC(=O)C1=C(C=C(C=C1)NC[C@H](CS)N)C2=CC=CC=C2
Method in brief: as §1

Measured: log2 fold change

OTUD6B (UniProt Q8N6M0)
Chain of UniProt Q8N6M0 (Q8N6M0 whole entry, looked up): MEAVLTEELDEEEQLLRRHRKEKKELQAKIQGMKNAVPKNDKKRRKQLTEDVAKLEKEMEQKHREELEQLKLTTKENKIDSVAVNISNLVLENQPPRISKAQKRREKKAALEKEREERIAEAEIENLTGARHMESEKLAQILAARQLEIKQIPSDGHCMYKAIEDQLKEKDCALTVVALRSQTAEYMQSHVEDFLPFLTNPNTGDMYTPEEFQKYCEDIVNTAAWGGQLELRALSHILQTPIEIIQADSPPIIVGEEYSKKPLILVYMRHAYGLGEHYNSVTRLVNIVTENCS
inactive: [1] -0.163 | [2] 0.036 | epoxomicin 0.094 | [3] -0.032 | [4] -0.055 | [5] 0.066 | rosiglitazone 0.09 | [6] -0.019 | [7] -0.137 | saracatinib -0.009 | sotrastaurin -0.035 | alvocidib -0.147 | Tubastatin A -0.007 | [8] -0.008 | defactinib -0.138 | rucaparib 0.019 | [9] 0.001 | encorafenib 0.122 | [10] -0.055
active: volasertib -0.435

NAPG (UniProt Q99747)
Chain of UniProt Q99747 (Q99747 whole entry, looked up): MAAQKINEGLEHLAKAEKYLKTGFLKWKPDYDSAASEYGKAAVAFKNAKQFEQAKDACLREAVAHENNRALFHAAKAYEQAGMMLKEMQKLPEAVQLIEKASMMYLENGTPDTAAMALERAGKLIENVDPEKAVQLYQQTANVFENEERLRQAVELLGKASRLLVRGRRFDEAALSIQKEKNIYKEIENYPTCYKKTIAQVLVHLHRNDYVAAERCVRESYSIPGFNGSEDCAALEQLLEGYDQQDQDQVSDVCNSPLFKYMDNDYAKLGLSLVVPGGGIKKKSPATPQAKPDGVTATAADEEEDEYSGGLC
inactive: [1] -0.118 | [2] 0.072 | epoxomicin 0.069 | [3] -0.05 | [4] -0.076 | [5] 0.048 | rosiglitazone 0.088 | [6] 0 | [7] -0.028 | saracatinib -0.028 | sotrastaurin -0.075 | alvocidib -0.137 | Tubastatin A 0.048 | [8] 0.031 | defactinib -0.159 | rucaparib 0.044 | [9] 0.053 | encorafenib 0.052 | [10] -0.028
active: volasertib -0.462

MRPS35 (UniProt P82673)
inactive: [1] 0.064 | volasertib 0.014 | [2] 0.029 | epoxomicin 0.048 | [3] -0.054 | [4] -0.076 | [5] 0.027 | rosiglitazone -0.08 | [6] -0.013 | [7] -0.007 | saracatinib -0.18 | sotrastaurin -0.033 | alvocidib 0.01 | Tubastatin A 0.078 | [8] -0.022 | defactinib 0.043 | rucaparib 0.071 | [9] 0.062 | encorafenib 0.039 | [10] 0.007

OSBPL8 (UniProt Q9BZF1)
Chain of UniProt Q9BZF1 (Q9BZF1 whole entry, looked up): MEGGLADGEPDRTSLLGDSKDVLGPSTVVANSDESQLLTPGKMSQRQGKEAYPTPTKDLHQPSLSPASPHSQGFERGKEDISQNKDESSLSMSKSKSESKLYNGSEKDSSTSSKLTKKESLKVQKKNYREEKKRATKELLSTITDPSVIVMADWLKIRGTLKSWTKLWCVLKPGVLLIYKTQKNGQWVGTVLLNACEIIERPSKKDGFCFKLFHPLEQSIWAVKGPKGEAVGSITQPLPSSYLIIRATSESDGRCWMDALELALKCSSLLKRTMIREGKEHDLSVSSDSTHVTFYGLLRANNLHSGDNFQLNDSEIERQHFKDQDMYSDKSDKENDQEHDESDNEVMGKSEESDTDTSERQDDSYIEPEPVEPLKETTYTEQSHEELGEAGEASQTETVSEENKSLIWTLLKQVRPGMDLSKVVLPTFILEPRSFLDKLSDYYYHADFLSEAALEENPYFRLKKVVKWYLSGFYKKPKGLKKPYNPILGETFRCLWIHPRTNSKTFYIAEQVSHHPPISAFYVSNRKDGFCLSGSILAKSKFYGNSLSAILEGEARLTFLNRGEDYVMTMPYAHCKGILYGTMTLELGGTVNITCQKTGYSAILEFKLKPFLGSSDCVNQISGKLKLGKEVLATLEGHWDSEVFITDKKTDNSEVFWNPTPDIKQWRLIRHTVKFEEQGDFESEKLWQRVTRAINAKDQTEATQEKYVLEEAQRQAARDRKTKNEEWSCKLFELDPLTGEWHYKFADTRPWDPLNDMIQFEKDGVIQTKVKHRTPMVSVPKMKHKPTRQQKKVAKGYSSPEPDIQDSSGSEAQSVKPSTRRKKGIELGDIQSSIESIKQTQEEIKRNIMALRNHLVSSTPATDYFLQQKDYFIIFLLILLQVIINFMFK
active: [9] 0.488
inactive: [1] -0.068 | volasertib -0.026 | [2] 0.062 | epoxomicin -0.118 | [3] 0.271 | [4] 0.061 | [5] 0.055 | rosiglitazone 0.031 | [6] 0.09 | [7] -0.114 | saracatinib -0.175 | sotrastaurin -0.054 | alvocidib -0.011 | Tubastatin A 0.078 | [8] 0.11 | defactinib 0.025 | rucaparib 0.232 | encorafenib 0.167 | [10] -0.078

NUP160 (UniProt Q12769)
inactive: [1] -0.109 | [2] 0.005 | epoxomicin -0.049 | [3] -0.01 | [4] 0.04 | [5] 0.007 | rosiglitazone 0.03 | [6] -0.033 | [7] 0.014 | saracatinib 0.155 | sotrastaurin -0.141 | alvocidib -0.078 | Tubastatin A 0 | [8] 0.004 | defactinib -0.11 | rucaparib 0.019 | [9] -0.018 | encorafenib 0.038 | [10] 0.003
active: volasertib -0.62

NUP98 (UniProt P52948)
inactive: [1] -0.12 | [2] 0.084 | epoxomicin -0.012 | [3] -0.027 | [4] -0.018 | [5] 0.039 | rosiglitazone 0.068 | [6] 0.033 | [7] -0.038 | saracatinib -0.019 | sotrastaurin -0.072 | alvocidib -0.063 | Tubastatin A 0.041 | [8] 0.018 | defactinib -0.12 | rucaparib 0.063 | [9] -0.037 | encorafenib 0.039 | [10] -0.053
active: volasertib -0.276

NDUFA6 (UniProt P56556)
Chain of UniProt P56556 (P56556 whole entry, looked up): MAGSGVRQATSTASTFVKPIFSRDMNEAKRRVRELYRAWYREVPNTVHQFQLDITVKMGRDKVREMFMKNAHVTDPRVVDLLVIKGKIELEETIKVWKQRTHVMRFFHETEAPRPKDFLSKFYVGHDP
inactive: [1] -0.069 | volasertib -0.252 | [2] 0.098 | epoxomicin 0.115 | [3] -0.086 | [4] -0.089 | [5] 0.081 | rosiglitazone 0.116 | [6] -0.022 | [7] -0.072 | saracatinib -0.037 | sotrastaurin 0.003 | alvocidib -0.122 | Tubastatin A 0.021 | [8] -0.039 | defactinib -0.068 | rucaparib 0.006 | [9] 0.044 | encorafenib 0.034 | [10] -0.039

NUMA1 (UniProt Q14980)
Chain of UniProt Q14980 (Q14980 whole entry, looked up): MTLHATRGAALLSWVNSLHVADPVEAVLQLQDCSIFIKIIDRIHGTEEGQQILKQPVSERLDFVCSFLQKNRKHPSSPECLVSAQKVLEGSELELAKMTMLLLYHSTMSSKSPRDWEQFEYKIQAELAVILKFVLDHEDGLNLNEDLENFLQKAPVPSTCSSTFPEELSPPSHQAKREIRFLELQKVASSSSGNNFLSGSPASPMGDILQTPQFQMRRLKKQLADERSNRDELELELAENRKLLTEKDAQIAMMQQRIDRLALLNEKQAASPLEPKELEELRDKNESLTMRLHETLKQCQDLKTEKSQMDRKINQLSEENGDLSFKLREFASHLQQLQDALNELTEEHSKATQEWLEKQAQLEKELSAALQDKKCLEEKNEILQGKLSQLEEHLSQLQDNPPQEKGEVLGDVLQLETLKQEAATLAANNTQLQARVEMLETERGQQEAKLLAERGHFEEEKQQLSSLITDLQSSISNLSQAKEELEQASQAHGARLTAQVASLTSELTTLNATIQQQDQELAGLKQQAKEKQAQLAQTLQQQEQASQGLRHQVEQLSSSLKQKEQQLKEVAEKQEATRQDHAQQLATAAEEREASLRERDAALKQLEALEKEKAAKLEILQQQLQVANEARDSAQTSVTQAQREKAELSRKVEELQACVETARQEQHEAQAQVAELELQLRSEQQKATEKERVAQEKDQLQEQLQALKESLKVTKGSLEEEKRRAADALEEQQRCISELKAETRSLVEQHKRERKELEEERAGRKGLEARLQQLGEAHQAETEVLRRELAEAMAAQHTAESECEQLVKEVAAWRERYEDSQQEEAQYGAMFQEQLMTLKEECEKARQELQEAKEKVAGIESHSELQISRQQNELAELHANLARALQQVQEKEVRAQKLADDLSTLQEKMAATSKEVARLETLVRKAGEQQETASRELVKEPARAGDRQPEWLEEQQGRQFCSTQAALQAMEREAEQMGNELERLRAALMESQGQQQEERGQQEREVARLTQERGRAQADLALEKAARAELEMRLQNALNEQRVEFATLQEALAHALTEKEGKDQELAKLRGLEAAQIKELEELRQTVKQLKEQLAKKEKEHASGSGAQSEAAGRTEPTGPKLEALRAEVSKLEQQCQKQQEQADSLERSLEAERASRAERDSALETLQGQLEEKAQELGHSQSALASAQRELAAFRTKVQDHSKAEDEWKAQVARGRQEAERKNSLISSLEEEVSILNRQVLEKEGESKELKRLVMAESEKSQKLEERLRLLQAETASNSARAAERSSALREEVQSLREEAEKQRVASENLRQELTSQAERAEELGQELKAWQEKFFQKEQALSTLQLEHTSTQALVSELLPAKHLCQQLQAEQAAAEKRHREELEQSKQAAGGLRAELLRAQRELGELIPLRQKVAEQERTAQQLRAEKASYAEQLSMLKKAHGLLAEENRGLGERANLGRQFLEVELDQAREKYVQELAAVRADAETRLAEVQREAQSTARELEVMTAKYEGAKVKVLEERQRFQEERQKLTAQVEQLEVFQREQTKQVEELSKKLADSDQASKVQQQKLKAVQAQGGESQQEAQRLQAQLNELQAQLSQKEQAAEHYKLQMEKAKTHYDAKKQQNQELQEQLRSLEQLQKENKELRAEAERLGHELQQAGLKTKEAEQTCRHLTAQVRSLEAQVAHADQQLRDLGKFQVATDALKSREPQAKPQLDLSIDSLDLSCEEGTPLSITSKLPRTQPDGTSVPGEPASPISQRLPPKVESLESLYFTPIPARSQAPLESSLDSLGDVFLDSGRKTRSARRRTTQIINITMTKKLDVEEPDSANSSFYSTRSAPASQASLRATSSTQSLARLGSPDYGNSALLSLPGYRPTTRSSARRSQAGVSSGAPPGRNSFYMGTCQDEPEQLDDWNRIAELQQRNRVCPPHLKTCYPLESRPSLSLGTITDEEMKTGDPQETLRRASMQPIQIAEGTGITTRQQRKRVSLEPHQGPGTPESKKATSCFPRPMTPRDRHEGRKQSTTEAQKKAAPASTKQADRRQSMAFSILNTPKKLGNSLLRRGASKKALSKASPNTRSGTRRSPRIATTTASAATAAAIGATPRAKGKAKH
inactive: [1] 0.065 | volasertib 0.034 | [2] 0.039 | epoxomicin -0.044 | [3] -0.031 | [4] 0.068 | [5] 0.003 | rosiglitazone -0.035 | [6] 0.115 | [7] -0.191 | saracatinib -0.069 | sotrastaurin -0.235 | alvocidib -0.063 | Tubastatin A 0.14 | [8] -0.057 | defactinib -0.017 | rucaparib 0.118 | [9] 0.055 | encorafenib 0.174 | [10] -0.009

Reference: the supplement of paper PMC10849652
